Data taken from PubChem BioAssay AID504454 (NMMLSC, 2011).
Hit rate of the full screen: of about 340,000 compounds, about 1,400 (0.41%) were called active. Shown is part of a subset that was picked to be rich in actives. Values without a mark were called inactive.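 The calls were made as follows: active = response above a set limit, near 3 SD of response in nonfluorescent compounds (cut at about 42% in these data); inactive = the rest.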

What follows are molecules tested against Beta-2 adrenergic receptor (Homo sapiens) (UniProt P07550) (assay: agonist-induced loss of surface beta2AR – cell-based, FAP fluorogen, flow cytometry, primary screen (AID 504454)). Conditions: Am2.2-beta2AR cells, FAP receptor internalization, stronger effect = higher value, concentration not given here.
Chain of Beta-2 adrenergic receptor (Homo sapiens) (P07550 whole entry, looked up): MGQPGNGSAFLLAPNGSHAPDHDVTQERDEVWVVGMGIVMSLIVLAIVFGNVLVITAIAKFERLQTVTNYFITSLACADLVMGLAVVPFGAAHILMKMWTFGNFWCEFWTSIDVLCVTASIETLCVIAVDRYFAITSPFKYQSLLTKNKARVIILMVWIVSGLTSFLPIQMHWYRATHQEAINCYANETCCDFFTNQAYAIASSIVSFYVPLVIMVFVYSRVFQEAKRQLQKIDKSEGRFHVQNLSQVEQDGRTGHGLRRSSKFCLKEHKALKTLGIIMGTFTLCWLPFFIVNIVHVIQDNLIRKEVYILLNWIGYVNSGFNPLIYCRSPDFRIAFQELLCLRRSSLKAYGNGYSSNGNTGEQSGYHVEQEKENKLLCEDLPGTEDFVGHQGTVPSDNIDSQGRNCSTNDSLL

Structure (SMILES)	response
CC(C)CCNC(=O)c1ccc2c(Cl)c3c(nc2c1)CCC3	-1.39%
O=C1C=C(NS(=O)(=O)c2ccccc2)C(=O)c2ccccc21	1.55%
O=C(N/C(=C\c1ccc([N+](=O)[O-])cc1)C(=O)N1CCCCC1)c1ccco1	72.5% (active)
CCCOc1ccc(/C=N/NC(=O)C2CC2)c(OCCC)c1	-16.2%
O=S(=O)(c1ccccc1)c1nc(Cc2ccccc2)oc1N1CCOCC1	6.12%
Cc1ccc(Cl)cc1NC(=O)CN1CCN(S(=O)(=O)N2CCOCC2)CC1	81.7% (active)
COC(=O)c1ccc(OCC(=O)NC(C)(C)C)cc1	6.76%
CC(=O)Nc1ccc(Nc2c([N+](=O)[O-])cc(S(C)(=O)=O)cc2[N+](=O)[O-])cc1	2.64%
Cc1nc2ccccc2c(C(=O)O)c1-c1ccccn1	5.02%
COc1ccc(S(=O)(=O)N2CCCC(C(=O)NCCCn3ccnc3)C2)cc1OC (stereo not drawn)	10.8%
CCOC(=O)c1ccc(NC(=O)Cn2nnc(-c3ccc(C)cc3)n2)cc1	91.8% (active)
Cc1cc(C)cc(C(=O)N(CCc2ccccc2)C2=CC3CCC(C2)N3C)c1 (stereo not drawn)	11.3%
CCN1CCC(O)(/C=C/c2ccc(C)cc2)C(C(=O)/C=C/c2ccc(C)cc2)C1 (stereo not drawn)	52.9% (active)
C#CCN1CC(C)/C(=N/O)CC1C (stereo not drawn)	-6.18%
Cc1ccc(CNC(=O)CCC(=O)N2CC(C)Sc3ccccc32)cc1 (stereo not drawn)	-5.01%
COc1cc(C2C3=C(CCCC3=O)OC3=C2C(=O)CCC3)ccc1OCC(=O)Nc1ccccc1	3.2%
C#CCOCCOCCOCCNc1nc(N2CCN(C(=O)[C@H](CCCN=C(N)N)n3cc(C(N)[C@@H](C)CC)nn3)CC2)nc(N2CCN(C(=O)[C@H](CO)n3cc([C@@H](N)C(C)C)nn3)CC2)n1 (stereo partly drawn)	-10.2%
CC(C)CC(=O)NC(=S)NNC(=O)c1cccc([N+](=O)[O-])c1	-4.1%
CC(=O)Nc1ccc(Nc2c3ccccc3nc3ccccc23)cc1	51.1% (active)
O=C(O)CCn1c(O)c(C=C2N=c3ccccc3=N2)sc1=S	-0.19%

Structure (SMILES)	response
O=C(NCCCn1ccnc1)C1CCCN(S(=O)(=O)c2cc(Cl)ccc2Cl)C1 (stereo not drawn)	105% (active)
COC(=O)C1(C)NC(c2ccc(F)cc2)C2C(=O)N(c3ccccc3)C(=O)C21 (stereo not drawn)	1.51%
Cc1cccc(C=CC(=O)c2ccc(Cl)cc2)c1	0.41%
O=S(=O)(Nc1ccc2cn[nH]c2c1)c1ccccc1	4.15%
CCC(CC)NC(=O)/C=C/c1cccc([N+](=O)[O-])c1	-1.38%
COC(=O)c1[nH]c2ccccc2c1NC(=O)CN1CCCc2ccccc21	6.44%
c1ccc(CC2CCN(c3nc4ccccc4n4cnnc34)CC2)cc1	68% (active)
Oc1ccccc1C1=NN(c2ccccc2)C(c2ccccc2)C1 (stereo not drawn)	13.4%
CCn1c(CNc2ccc(OC)cc2)nnc1SCC(=O)c1ccc(OC)cc1	6.23%
c1ccc(CSc2ncnc3c2sc2nc(N4CCOCC4)c4c(c23)CCCC4)cc1	10.1%
Cc1c(/C=N/N2C(=O)C3C4C=CC(C4)C3C2=O)c2ccccc2n1C (stereo not drawn)	-4.99%
CC/S(CC1CC1(Cl)Cl)=N\S(=O)(=O)c1ccc(C)cc1 (stereo not drawn)	-2.93%
CC(C)c1ccc(NC(=O)[C@@H](NC(=O)N2CC(=O)Nc3ccccc32)C(C)C)cc1	-13%
COc1ccc(CCOC2OC(CO)C(OC(=O)/C=C/c3ccc(O)c(OC)c3)C(O[C@H]3O[C@@H](C)[C@H](O)[C@@H](O)[C@H]3O)C2O)cc1O (stereo partly drawn)	1.58%
O=C(O)c1ccc(Cn2cnc3c(=S)nc[nH]c32)cc1	5.59%
Cc1ccc(CN2CCN(/N=C/c3cccnc3)CC2)c(C)c1	4.74%
C=CCNC(=O)COC(=O)c1ccccc1C(=O)N(C)C1CCCCC1	2.56%
COc1cc(/C=C2/C(=O)ON=C2C)ccc1OCc1cccc(F)c1	105% (active)
O=C(N[C@@H](Cc1ccccc1)C(=O)OCc1ccccc1)c1nc[nH]c1C(=O)NC1CCNCC1	-6.96%
COc1cc(/C=C2\Oc3ccc(C#Cc4ccc(O)cc4)cc3C2=O)cc(OC)c1	-8.05%

Structure (SMILES)	response
COc1ccc(C2CC(c3cccs3)Nc3nnnn32)cc1 (stereo not drawn)	12.6%
O=C1C2C3C=CC(C4CC34)C2C(=O)N1/N=C/c1ccc(-c2ccccc2[N+](=O)[O-])o1 (stereo not drawn)	42.1% (active)
CCOc1cc(/C=C2/N=C(c3ccc(C(C)(C)C)cc3)OC2=O)cc(Cl)c1OS(C)(=O)=O	-2.17%
C#CCOCCOCCOCCNc1nc(N2CCN(C(=O)[C@H](CCC(=O)O)n3cc(CN)nn3)CC2)nc(N2CCN(C(=O)[C@H](CCC(=O)O)n3cc(CN)nn3)CC2)n1	-3.45%
S=c1[nH]nc(Nc2ccccc2)s1	16.4%
CCOC(=O)c1c(-c2ccccc2)oc2cc(Br)c(O)cc12	-5.83%
O=C(/C=C/c1ccco1)NC(=S)Nc1ccccc1Br	12.9%
NC[C@H](Cc1ccccc1)NCCc1cc(C(F)(F)F)cc(C(F)(F)F)c1	19%
CCn1cc(/C=C(\NC(=O)c2ccc(C)cc2)C(=O)NCCN2CCOCC2)c2ccccc21	4.83%
COc1cc(C#Cc2ccc3cc(CCCO)oc(=O)c3c2)cc(OC)c1	45.9% (active)
COc1ccc(S(=O)(=O)N2CCCC(C(=O)Nc3ccc(NC(=O)c4ccccn4)cc3)C2)cc1 (stereo not drawn)	46.4% (active)
COc1ccc2ccccc2c1CNc1nnnn1C	-4.52%
O=C(CNC(=O)c1ccccc1F)OCC(=O)c1c[nH]c2ccccc12	10.7%
COc1ccc(C2c3[nH]c4ccccc4c3CCN2CCCn2cccn2)cc1C (stereo not drawn)	-1.99%
Cc1nc2ccccc2nc(C)c1=NOCc1ccc(Cl)cc1Cl	-2.95%
CCc1c(SCCC(=O)O)nc2ccccc2c1C	-4.7%
O=S(=O)(Nc1ccc2[nH]ncc2c1)c1ccccc1Cl	60.7% (active)
CCCCN(CCCC)CCCNC(=O)CN1C(=O)COc2ccc(S(=O)(=O)N3CCC(C)CC3)cc21	7.21%
